Compound activity deposited in PubChem by several laboratories.
BAP1 inh: human BAP1 deubiquitinase inhibition. Q92560. recombinant BAP1, Ub-AMC hydrolysis fluorescence kinetic; hits give low values. calls only at 20 µM. actives 0.48% (n = 72,000). AID 436;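 active = activity remaining at or below 50% of control, provided the compound also passes the data quality filters; inactive = the rest, including low values that fail the filters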;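 note: 100% = DMSO wells rate and 0% = substrate alone blank rate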
DAT uptake mod: changed human dopamine transporter uptake under cocaine IC80; Q01959; LLC-PK1 hDAT cells, [14C]-dopamine uptake with cocaine IC80; actives deviate in either direction; B-score at 10 µM; actives 1.3% (n = 110,000); AID 449768;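 active = Z score or B-score, a plate-position-corrected score, falls beyond the plate's 99.7% confidence bounds, in either direction; inactive = both scores lie inside the 99.7% bounds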;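 note: scored against the spread of the other compound wells on the same plate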
D1 mod: D1 dopamine receptor (human) allosteric modulation | actives 5.9% (n = 58,000) | P21728 | HEK293 D1, CRE-luciferase, dopamine EC30 potentiation; actives deviate in either direction | AID 641 | B-score at 10 µM;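 active = luminescence count or its row- and column-corrected plate score outside the 99.7% band of the plate's sample wells, on either side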
Target sequence (P21728 whole entry, looked up): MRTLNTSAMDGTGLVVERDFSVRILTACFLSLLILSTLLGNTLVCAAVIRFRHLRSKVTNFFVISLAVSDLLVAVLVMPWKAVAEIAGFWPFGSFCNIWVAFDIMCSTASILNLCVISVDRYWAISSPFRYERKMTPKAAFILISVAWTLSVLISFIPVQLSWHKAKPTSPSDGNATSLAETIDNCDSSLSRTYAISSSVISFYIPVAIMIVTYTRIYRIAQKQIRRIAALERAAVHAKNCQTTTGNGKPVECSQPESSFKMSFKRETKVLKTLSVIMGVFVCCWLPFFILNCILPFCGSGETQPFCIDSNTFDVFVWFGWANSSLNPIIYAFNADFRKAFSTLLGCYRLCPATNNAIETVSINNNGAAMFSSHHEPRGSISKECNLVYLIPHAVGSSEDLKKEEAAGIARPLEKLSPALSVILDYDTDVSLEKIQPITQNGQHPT
D1 mod confirm: D1 receptor (human) allosteric modulation, confirmed. shares compounds with D1 mod. HEK293 D1 CRE-luciferase, dopamine EC30 potentiation; hits give high values. luminescence at 10 µM. actives 88% (n = 2,200). AID 642;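 active = luminescence in either of two replicates above the same-plate mean plus 3 SD of the low-dose dopamine control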
D1 no dopamine: D1 (human) signaling in absence of dopamine | AID 646 | luminescence at 10 µM | HEK293 D1 CRE-luciferase, luminescence, no dopamine; hits give high values | actives 0.8% (n = 1,900) | shares compounds with D1 mod; in the data active = luminescence above about 3900
Isoprot counter: counter-screen for D1 modulators: isoproterenol response in HEK293 cells; shares compounds with D1 mod; HEK293 D1 CRE-luciferase, isoproterenol EC30 counter-screen; hits give high values; luminescence at 10 µM; actives 63% (n = 2,200); AID 647;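 active = luminescence in either replicate above plate mean of wells with a partly effective reference agonist dose plus 3 SD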;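 note: isoproterenol raises cAMP through native beta-adrenoceptor Gs so signal bypasses D1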
The depositor's hits bear a star; i = inactive; . = no result given. The entries come from a sample that favours hits as a whole.

SMILES	BAP1 inh	DAT uptake mod	D1 mod	D1 mod confirm	D1 no dopamine	Isoprot counter
Cc1cc(=O)n2ccc(CN3CCOCC3)c(O)c2n1	i	.	.	.	.	.
C=CCn1cc(C(=O)NCCOC)c(=O)c2cc(S(=O)(=O)N(CC)CC)ccc21	i	1.8	0.78	.	.	.
N#Cc1ccccc1Cn1c(=O)n(-c2ccc(CC(=O)NCc3ccco3)cc2)c(=O)c2sccc21	i	0.00078	-0.22	.	.	.
COc1ccc(NC(=O)c2cccc([N+](=O)[O-])c2)c([N+](=O)[O-])c1	i	.	.	.	.	.
O=C(NC1CCSC1=O)c1ccc([N+](=O)[O-])o1 (centres undefined)	i	.	.	.	.	.
Nc1nc(OCC(F)(F)F)cc(Oc2ccccc2F)n1	i	0.74	8.7*	14824*	1612	3436*
O=C1c2ccccc2C(Nc2cccnc2)N1Cc1ccc2c(c1)OCO2 (centres undefined)	i	1.7	1.5	.	.	.
O=C(c1ccc(Cl)cc1)N1CCN(c2ccc(C(F)(F)F)cc2[N+](=O)[O-])CC1	i	.	.	.	.	.
Cc1c(Cl)cccc1-c1ccc(C(=O)Nc2ccc(Br)cn2)o1	i	.	.	.	.	.
O=C(CCCn1c(=O)c2ccccc2n(Cc2ccccc2)c1=O)NCc1ccco1	i	0.39	3*	8576*	1680	2992*
COc1cccc(CNc2ccc(S(=O)(=O)Nc3nccs3)cc2)c1O	i	-0.29	12*	14616*	1520	3656*
Cc1nc(N2CCOCC2)c2cc(-c3ccccc3)sc2n1	i	2.6	7.9*	14040*	1460	7264*
CCCN1C2=NS(=O)(=O)CCN2c2ccccc21	i	-0.27	8.4*	20272*	2056	4132*
CC1=CC(C)(C)N=C(NC#N)N1	i	0.091	3.8*	9044*	1768	2516
O=C(Nc1cccc([N+](=O)[O-])c1)c1ccc(Br)c(S(=O)(=O)N2CCC(C(=O)O)CC2)c1	i	.	.	.	.	.
Cc1cc(OCC(=O)Nc2ccc(S(=O)(=O)N3CCN(C)CC3)cc2)ccc1Cl	.	1.2	.	.	.	.
CCOC(=O)c1c(-c2ccccc2)csc1NC(C)=O	i	.	.	.	.	.
CCSc1nc2c(c(=O)n1Cc1ccccc1)SC(C)C2 (centres undefined)	i	0.57	3.4*	11532*	1552	3528
CCn1ncc(C2=NOC(C(=O)Nc3ccc4c(c3)OCO4)C2)c1C (centres undefined)	i	0.54	4.6*	7668*	1584	3432
COc1ccc(Oc2cn[nH]c2-c2ccc(O)cc2O)cc1	i	0.83	.	.	.	.
O=C(Oc1cccnc1)c1cccnc1	i	.	.	.	.	.
CC1CCN(C(=O)CSc2nncn2-c2ccccn2)CC1	i	-0.46	0.94	.	.	.
c1ccc(OCCOc2ccccc2-c2nnco2)cc1	i	0.49	4.4*	6588	1756	2716
CCNc1cc2n(c(=O)n1)CCc1cc(OC)c(OC)cc1-2	.	-0.71	1.8	.	.	.
CCn1c(SCC(=O)N2CCCC2)nc2c(c1=O)SC(C)C2 (centres undefined)	i	-0.7	0.55	.	.	.
CCC(C(=O)Nc1cccc([N+](=O)[O-])c1)(C(F)(F)F)C(F)(F)F	i	.	.	.	.	.
COc1cc(C2CC(=O)Nc3c2ccc2ccccc32)cc(OC)c1O (centres undefined)	i	.	.	.	.	.
Cc1c(C(=O)NCC(C)C)sc2nc(-c3ccc(F)cc3)cn12	i	-0.48	0.17	.	.	.
